Assay results taken from PubChem BioAssay (NCI).
Values joined by “and” are separate entries in the source; they are usually repeats but may differ in a detail not shown here. Identical values can stand only once. Compounds without any hit were thinned out: in the full panel of roughly 83,000, 20% have a hit.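 The endpoint reported here, percent growth, reads 100 for growth as untreated, 0 for no net growth and -100 for all cells dead.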 A number with no mark means an inactive call. Active and inactive are the calls of the source. Rule for the calls: active = growth percent below 10; inactive = the rest.

Test system: HL-60(TB) leukemia
Assay: NCI-60 one-dose screen, 48 h (100 = growth as untreated, 0 = no growth, -100 = all killed)
Conditions: 10 µM unless noted

Question: `O=C1CC(N2C(=O)/C(=C/C(Cl)=C\c3ccc([N+](=O)[O-])cc3)SC2=S)C(=O)N1c1ccc(Cl)cc1` (configuration not stated) was tested. Which growth did it give?
Answer: The growth was 21.3%.

Question: How did the growth turn out when `C=C(C)[C@@H]1CC[C@]2(C(=O)NCC(=O)OC)CC[C@]3(C)[C@H](CC[C@@H]4[C@@]5(C)Cc6c([nH]c7ccccc67)C(C)(C)[C@@H]5CC[C@]43C)[C@@H]12` was run?
Answer: Its growth is 64.8%.

Question: Which growth does the source give for `CCOC(=O)c1sc2ncc(-c3ccc(OC)cc3)n2c1C` here?
Answer: Its growth is 86.5%.

Question: With `Cn1ccc(Cc2cnc(N)s2)n1` as the compound, how does the growth read?
Answer: Its growth is 94.2%.

Question: With `COc1cc(-c2nc(-c3ccccc3)c(-c3ccccc3)[nH]2)cc(OC)c1O` as the compound, how does the growth read?
Answer: Its growth is -8.92% (active).

Question: For `CC(=O)Nc1ncc(S(=O)(=O)c2ccc([N+](=O)[O-])cc2)s1`, which growth is on record?
Answer: The growth was 113%.

Question: `O=C(N/N=C/c1c(Cl)cccc1Cl)c1cccnc1Nc1cccc(C(F)(F)F)c1` was tested. Which growth did it give?
Answer: Its growth is 28.1%.

Question: Which growth does the source give for `COc1ccc(CCN2C(=O)CCC3=C2CCCC3=O)cc1OC` here?
Answer: Its growth is 107%.

Question: How did the growth turn out when `C=C(C)[C@@H]1CC[C@]2(C(=O)N[C@H](CO)Cc3ccccc3)CC[C@]3(C)[C@H](CC[C@@H]4[C@@]5(C)CCCNC(C)(C)[C@@H]5CC[C@]43C)[C@@H]12` was run?
Answer: The growth was -73.3% (active).

Question: How did the growth turn out when `Nc1nc2c(nnn2Cc2ccc(Cl)c(Cl)c2)c(=O)[nH]1` was run?
Answer: The growth was 95%.

Question: How did the growth turn out when `CCCCCC(=O)OCCC1CCCCC1` was run?
Answer: The growth was 109%.

Question: Which growth does the source give for `CC(=O)OCC(=O)[C@@]1(O)CC[C@H]2[C@@H]3CCC4=CC(=O)CC[C@]4(C)[C@@]3(F)[C@@H](O)C[C@@]21C` here?
Answer: The growth was 98.2%.

Question: Which growth does the source give for `COc1ccc2c(c1)C1=NN(C(=O)CO)[C@H](c3ccc(OC(F)(F)F)cc3)[C@@H]1CC2` here?
Answer: The growth was 104%.

Question: With `CC(=O)[C@H]1CCC/C=C/[C@@H]2C[C@H](O)C[C@H]2[C@H](O)/C=C/C(=O)O1` as the compound, how does the growth read?
Answer: The growth was -54.4% (active).

Question: Which growth does the source give for `CCOc1ccc2cc(-c3nn(CC4CCN(C)CC4)c4ncnc(N)c34)ccc2c1` here?
Answer: Its growth is 96.7% and 54.3%.

Question: Which growth does the source give for `CNC(=O)CN1CCC(Oc2cc3c(Nc4cccc(Cl)c4F)ncnc3cc2OC)CC1` here?
Answer: Its growth is 86.9%.

Question: For `Nc1nc(N)nc(N2CCCCC2)n1`, which growth is on record?
Answer: Its growth is 97.9%.

Question: How did the growth turn out when `CC(C)(C)NCCC(O)c1cc2c(Cl)cc(Cl)cc2c2cc(C(F)(F)F)ccc12` (configuration not stated) was run?
Answer: The growth was -60.9% (active).

Question: `C#Cc1cccc(Nc2ncnc3ccc(-c4cnc(N)nc4)cc23)c1` was tested. Which growth did it give?
Answer: The growth was 34.2%.

Question: How did the growth turn out when `COc1cccc2c1C(=O)c1c(O)c3c(c(O)c1C2=O)C[C@@](O)(C(=O)CO)C[C@@H]3OC1CC(OC(C)=O)C(OC(C)=O)C(C)O1` (some centres not stated) was run?
Answer: Its growth is -40% (active).

Question: How did the growth turn out when `Cc1ccc2nc3c(n2c1)C(=O)C(=O)c1ccccc1-3` was run?
Answer: The growth was -59.1% (active).

Question: With `COc1ccc2c(c1)CC[C@H](O)/C2=C/c1cc(OC)c(OC)c(OC)c1` as the compound, how does the growth read?
Answer: Its growth is -20.2% (active).

Question: How did the growth turn out when `CC[C@]1(O)C[C@@H]2CN(Cc3c([nH]c4ccccc34)[C@@](C(=O)OC)(c3cc4c(cc3OC)N(C)[C@H]3[C@@](O)(C(=O)OC)[C@H](OC(C)=O)[C@]5(CC)[C@@H]6C[C@@H]6CN6CC[C@]43[C@@H]65)C2)C1` was run?
Answer: The growth was -36.5% (active).

Question: `Oc1cccnc1CN1CCOCC1` was tested. Which growth did it give?
Answer: The growth was 94% and 88.5%.

Question: Which growth does the source give for `Cc1cc(NCc2cc(Nc3ccnc4cc(Cl)ccc34)ccc2F)nc(N2CCN(c3ccccc3)CC2)n1` here?
Answer: Its growth is -40.7% (active).

Question: Which growth does the source give for `N#CCCN(CCO)c1ccccc1` here?
Answer: The growth was 89.9%.

Question: For `OCCSc1ccc(Cl)cc1`, which growth is on record?
Answer: The growth was 131% and 90.3%.
